Source: PubChem BioAssay AID720504 (National Center for Advancing Translational Sciences (NCATS), 2013)
Hit rate of the full screen: of about 360,000 compounds, about 10,000 (2.8%) were called active. Roughly 4% stayed inconclusive and do not appear here. The sample holds actives, similar compounds and a random draw of the others, so the mix is not that of the screen. Unmarked numbers belong to inactive results. The call rests on the fitted dose curve; in most records, active means well fitted inhibition curve with a large enough effect; inconclusive means small, poorly fitted or top-dose-only effect; inactive means flat fitted curve, though single readings scatter.

Target: Serine/threonine-protein kinase PLK1 (Homo sapiens) (UniProt P53350)
Sequence (P53350 whole entry, looked up, the tested form may be a part): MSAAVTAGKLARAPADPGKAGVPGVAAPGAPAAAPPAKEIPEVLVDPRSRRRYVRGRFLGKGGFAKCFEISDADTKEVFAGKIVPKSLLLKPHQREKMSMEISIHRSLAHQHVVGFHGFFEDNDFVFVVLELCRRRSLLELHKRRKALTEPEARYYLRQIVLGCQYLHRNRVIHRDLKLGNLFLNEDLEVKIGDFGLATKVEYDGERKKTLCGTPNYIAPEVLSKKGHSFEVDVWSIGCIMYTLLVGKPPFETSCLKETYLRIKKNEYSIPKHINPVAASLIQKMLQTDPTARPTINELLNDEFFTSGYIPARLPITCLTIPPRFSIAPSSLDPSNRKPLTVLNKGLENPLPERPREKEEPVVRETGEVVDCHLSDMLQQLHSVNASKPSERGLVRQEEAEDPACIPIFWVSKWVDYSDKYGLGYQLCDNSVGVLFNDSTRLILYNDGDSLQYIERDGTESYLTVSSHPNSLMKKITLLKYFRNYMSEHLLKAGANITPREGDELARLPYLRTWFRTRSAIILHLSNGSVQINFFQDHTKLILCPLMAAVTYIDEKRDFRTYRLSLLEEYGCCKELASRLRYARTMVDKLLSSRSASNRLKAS
Assay: qHTS for Inhibitors of PLK1-PDB (polo-like kinase 1 - polo-box domain): Primary Screen; further: nearly all actives have a fitted effect of over 65% in size; on max response, negative = inhibition: series mostly up to about 57 µM
Settings: Plk1 PBD binding of FITC phosphopeptide, fluorescence polarization
On the % scale 0 is the no-effect control and ±100 the full control effect; potency means the concentration at half of the fitted maximal effect.

SMILES	max response, negative = inhibition	Potency
N#Cc1nc(COc2ccc(Cl)cc2)oc1N1CCCC1	-6.72%	
O=C(O)COc1nsnc1N1CCOCC1	-5.74%	
COc1cccc(-n2nc(C(=O)N3CCN(Cc4ccccc4)CC3)c3ccccc3c2=O)c1		29.9 µM (active)
O=C(CC(CC(=O)c1ccccc1)c1ccco1)c1ccccc1	13.6%	
O=C(c1ccc(Cl)c(S(=O)(=O)N2CCCCC2)c1)N1CCCCCC1	-9.42%	
CCCNC(=O)C1(C)CCN(Cc2csc(-c3ccc(Cl)cc3)n2)C1 (centres undefined)	-6.86%	
O=C(CCc1[nH]c2ccccc2c1Sc1ccccc1)N(CCO)CCO		29.9 µM (active)
COc1cc(/C=C/C(=O)OCC(=O)N2CCOCC2)ccc1OCC#N		26.7 µM (active)
COc1ccc(CC(N)c2csc(NC(=O)Cc3ccccc3)n2)cc1 (centres undefined)	-4.52%	
COc1ccc(CC(=O)NCC(=O)N/N=C/c2cc(Br)ccc2OC)cc1	0.444%	
O=C1CSC(=S)N1c1ccc(O)cc1	1.87%	
Cc1cc(C)cc(NC(=O)C2CCCN2S(=O)(=O)c2cccc3cccnc23)c1 (centres undefined)	-10.9%	
CC1(C(=O)NS(=O)(=O)c2cccc(OC(F)F)c2)CCN1C(=O)C1CC1 (centres undefined)	3.22%	
COc1cccc(NC(=O)CN2CCN(CC(=O)Nc3ccccc3Cl)CC2)c1	-1.84%	
O=CNc1cc(-c2ccc(C(=O)N3CCOCC3)cc2)cn2c(-c3ccc(F)cc3)cnc12	-25.7%	
CC(=O)N1CC[n+]2c(-c3ccc([N+](=O)[O-])cc3)csc21		9.47 µM (active)
O=C1Oc2ccccc2C(=O)/C1=C/c1ccccc1O		2.67 µM (active)
O=C1CC(N2CCN(c3ccc(F)cc3)CC2)C(=O)N1c1ccccc1 (centres undefined)	-2.61%	
COCCCn1cc(CN2CC(N(C)C)CS2(=O)=O)nn1 (centres undefined)	2.09%	
CCc1ccc(C2C(C#N)=C(N)N(N3CCOCC3)C3=C2C(=O)CC(C)(C)C3)s1 (centres undefined)		26.7 µM (active)
CC(O)c1nc2ccccc2n1Cc1ccc([N+](=O)[O-])cc1 (centres undefined)	-2.98%	
CCOc1ccc(-c2nc(C)sc2CC(=O)O)cc1	-0.634%	
Cc1cc(Nc2ccc(C)c(C)c2)n2ncnc2n1	-12.1%	

SMILES	max response, negative = inhibition	Potency
CCOC1=C2CN(S(=O)(=O)c3ccc(C)cc3)[C@H](c3cccs3)C[C@H]2[C@H]2C(=O)N(c3ccccc3)C(=O)[C@H]2C1	-0.0091%	
CCCNC(=O)c1c(Cl)cnn1-c1ccc(C)cc1	-6.94%	
CCN1CCN(CCNC(=O)c2ccc3c(c2)NC(=O)/C(=C\c2cccc(Cl)c2)S3)CC1	-9.11%	
Cc1nc2c(OCc3cccc(Cl)c3)cccn2c1N(C)CC1CC1	-10.4%	
CCNC(=O)c1cc2c(c(-c3cccc(-c4cncnc4)c3)n1)[C@H](CCO)N(C(C)=O)C2	-4.29%	
CCc1ccccc1S(=O)(=O)Cc1ccc(C(=O)NCCc2ccccc2)o1		26.7 µM (active)
Cc1cccc(CS(=O)(=O)c2ncc(Cl)c(C(=O)Nc3ccc(F)cc3)n2)c1		16.8 µM (active)
Oc1cccc2ccc(/C=C/c3ccc(Br)s3)nc12	-8.23%	
C=CCN1CCN(c2ccncc2S(=O)(=O)N2CCN(C)CC2)CC1	-10.5%	
Cc1ccc(S(=O)(=O)N2CCN(C(=O)N3CCOCC3)CC2)c(C)c1	3.35%	
COCCCNC(=O)c1ccc(CNS(=O)(=O)c2ccc(NC(C)=O)cc2)cc1		26.7 µM (active)
CC(C)(C(=O)N1CCC1(C)C(=O)NS(=O)(=O)c1ccc(Br)cc1)c1ccccc1 (centres undefined)	-7.26%	
CC(=O)c1ccc(Nc2nc(C(N)c3ccccc3Cl)cs2)cc1 (centres undefined)	-10.4%	
O=C1CCC(C(=O)OCC(=O)Nc2ccc(OC(F)F)cc2)=NN1	-4.05%	
Cc1ccccc1NC(=O)Cc1nc(COC(=O)C(C)(C)Oc2ccc(Cl)cc2)cs1	-1.61%	
CCc1nc2c(OCc3ccc(Cl)cc3Cl)cccn2c1N(C)C(=O)C(C)C	3.78%	
NC(c1csc(NC(=O)Nc2ccccc2Oc2ccccc2)n1)c1ccccc1Cl (centres undefined)	0.513%	
FC(F)(F)c1cccc(-c2nc3ccccc3n2C(c2ccccc2)c2nc3ccccc3[nH]2)c1 (centres undefined)	-0.5%	
O=C(Nn1c(SCc2ccc([N+](=O)[O-])cc2)nc2ccccc2c1=O)c1ccc(F)cc1	-14.4%	
C=CCn1c(=O)c(C(=O)Nc2ncccc2O)c(O)c2ccccc21	-22.1%	
CCCS(=O)(=O)NC(=O)C1(C)CCCN(C(=O)c2cccs2)C1 (centres undefined)	-11.7%	
COC(=O)C[C@@H]1C=C[C@@H](NC(=O)c2ccc3c(c2)OCO3)[C@@H](CO)O1	-2.88%	
COc1cc(OC)c(C(=S)N2CCCC2)cc1OC		11.9 µM (active)

SMILES	max response, negative = inhibition	Potency
CC(C)c1ccc(CC(=O)N2CCC2(C)C(=O)NS(=O)(=O)c2ccc(C(C)(C)C)cc2)cc1 (centres undefined)	-5.51%	
COc1ccc(C(C(=O)Nc2c(C)cccc2C)N2CCN(c3ccc(C)cc3)CC2)cc1 (centres undefined)	-1.1%	
O=C(Cn1ncc(N2CCCC2)c(Br)c1=O)c1ccc(Cl)cc1	-7.29%	
O=C(COC(=O)c1ccc(S(=O)(=O)N2CCCCCC2)cc1)Nc1ccccc1C(F)(F)F	-1.71%	
CCOC(=O)C1CCN(C(=O)c2ccc3c(=O)n4nc(Nc5ccccc5CC)sc4nc3c2)CC1	-1.87%	
CC12CN(Cc3ccccc3)CC(C)(CN(Cc3ccccc3)C1)C2=NO		5.32 µM (active)
CCN1C(=O)[C@H]2[C@@H](c3ccc(C(F)(F)F)cc3)N[C@]3(CCCN(Cc4ccc(Br)cc4)C3=O)[C@H]2C1=O	-8.24%	
O=C(Nc1ccc(F)cc1)C(CCc1ccccc1)N1CCN(CC(=O)N2CCCC2)CC1 (centres undefined)	-3.84%	
COc1cccc(NC(=O)C2(C)CCN2C(=O)CCC2CCCC2)c1 (centres undefined)	1.49%	
COc1ccc(-c2cc(NC=O)c3ncc(-c4cccc(C(=O)N(C)C)c4)n3c2)c(OC)c1	-16.4%	
OC[C@@H]1CN(Cc2ccc(-c3ccccc3)cc2)C[C@H](n2cnc3c(NC4CCCC4)ncnc32)O1	4%	
O=C1CSC(=S)N1c1ccc(Cl)c(Cl)c1		26.7 µM (active)
Cc1ccc(NC(=O)Cn2c(C)csc2=O)cc1	-1.66%	
O=C(OC1CC2CC1[C@H]1CCCCN1C2=O)N1CCOCC1 (some centres undefined)	-1.86%	
OCCc1ccc(NCCc2ccco2)cc1	-4.52%	
C=C1c2c(Cl)ccc(O)c2C(O)=C2C(=O)[C@]3(O)C(O)=C(C(N)=O)C(=O)[C@@H](N(C)C)[C@@H]3[C@@H](O)C12 (some centres undefined)		23.8 µM (active)
COc1ccc2c(c1)C(=C(C#N)C#N)C(=O)N2CCc1ccccc1		2.67 µM (active)
COc1ccc(C(=O)N2CCCC(C(=O)c3ccccc3OC)C2)cc1OC (centres undefined)	-20.4%	
Cc1cc(Br)cn2c(Cc3ccccc3C(F)(F)F)c(C3CCCCC3)nc12	-6.9%	
CCc1ccccc1OCC(=O)Nc1ccc2c(c1)OCCO2	-10.4%	
CCOC(=O)c1c(N)sc2c1CCCC2=O	-6.68%	
Nc1ccc2[nH]c(=S)sc2c1		2.99 µM (active)
CC(Sc1nnnn1C)C(=O)NC(=O)NC1CCCCC1 (centres undefined)	-1.5%	

SMILES	max response, negative = inhibition	Potency
CCc1nc2ccc(C(=O)N3CCN(S(=O)(=O)CC)CC3)cn2c1N(C=O)CCC(C)C	-4.19%	
COc1cccc(CN(C)C(=O)CC[C@H]2O[C@@H](n3cnc4c(NC(=O)c5ccccc5)ncnc43)[C@H](O)[C@@H]2O)c1	-1.63%	
CSc1ncc(Sc2ccccc2)c(C(=O)O)n1		23.8 µM (active)
CCCCNC(=O)C[C@@H]1C[C@@]2(C(=O)OCC)CCC=C2N(Cc2ccco2)C1=O	-10.8%	
COc1ccc(-c2ccc(C(=O)NC(C)C)c3occc23)c(C)c1	-5.99%	
COc1cc(Cn2c3ccc(NC(=O)CC(C)c4ccccc4)cc3c(=O)n2C)ccc1F (centres undefined)	-6.73%	
CCOc1ccc(CCN2C(=O)C(=O)N([C@@H](CC(C)C)CN3CCC[C@H]3CN3C(=O)C(=O)NC[C@@H]3Cc3ccccc3)C[C@@H]2CC(C)C)cc1	-0.137%	
O=c1cc(CO)oc(C(Nc2cccc(C(F)(F)F)c2)c2ccccn2)c1O (centres undefined)		26.7 µM (active)
CN1CCn2cnc(C(=O)NCC(=O)OC(C)(C)C)c2C1=O	-1.56%	
Cc1ccccc1CC1(CO)CCCN(C(=O)c2cc(-c3ccccc3)no2)C1 (centres undefined)	-5.7%	
Cc1ccoc1C(=O)Nc1cccc(Oc2ccccc2)c1		29.9 µM (active)
C[C@H](NC(=O)[C@@H]1CCCN1C(=O)[C@@H]1CCCN1C(=O)c1ccccc1)c1ccccc1	-0.0066%	
COc1ccc(C2=Nc3ccccc3NC(=O)C2N(C(=O)c2cc3ccccc3[nH]2)c2ccccc2)cc1 (centres undefined)	5.46%	
CCOc1ccc(C2C(C#N)=C(N)N(N(C)C)C3=C2C(=O)CCC3)cc1 (centres undefined)	-4.98%	
Cc1ccc(-c2ccc(CN3C(C(C)C)C(=O)N(Cc4cn(CCC5OCCCO5)nn4)CCS3(=O)=O)cc2)cc1 (centres undefined)	-2.35%	
COc1cccc(CN2CCC(C(=O)NC(c3ccc4c(c3)OCO4)c3ccccn3)CC2)c1 (centres undefined)	1.25%	
CCCC(NS(=O)(=O)c1ccc(OC)cc1)C(=O)O (centres undefined)	-2.19%	
CCCCc1c(-c2ccc(Cl)cc2)ncn1CCc1ccccc1OC	5.05%	
CC1(Oc2ccccc2-c2ccno2)CCN(Cc2ccc(-c3ccccc3)o2)C1 (centres undefined)	-2.77%	
Cc1cccc(CN2CCN(C3CN(Cc4ccccc4)S(=O)(=O)C3)CC2)c1 (centres undefined)	2.44%	
